# Bioassay records as filed in PubChem.
# A selection: hits, their analogues and other compounds. The true share with any hit is near 2.7%.
# HEK293 tox: cytotoxicity counter-screen for GLP-1 receptor inverse agonists; HEK293 cAMP-luciferase reporter cells, luminescence, 24 h; 410,000 tested, 0.13% active; Potency, µM (highest dose often 38.3 µM), hits mostly inhibitors; AID 624418;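 note: loss of luciferase light is scored as toxicity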
#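 Quantitative HTS format, 1536 wells, 200 cells/uL seeded. Compounds: 23 nL, 24 h, 37 °C. Detection: luciferase reagent, luminescence at 12 min RT; decreased signal taken as cytotoxic.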
# GLP1R ag: GLP-1 receptor (human) agonism | P43220 | HEK293 GLP-1R CRE-luciferase, luminescence, 4-6 h; cells express a hypersensitive GLP-1R form | Potency, µM (doses to about 45.6 µM), most hits filed as activators | 380,000 tested, 0.007% active
# Target sequence (P43220 whole entry, looked up): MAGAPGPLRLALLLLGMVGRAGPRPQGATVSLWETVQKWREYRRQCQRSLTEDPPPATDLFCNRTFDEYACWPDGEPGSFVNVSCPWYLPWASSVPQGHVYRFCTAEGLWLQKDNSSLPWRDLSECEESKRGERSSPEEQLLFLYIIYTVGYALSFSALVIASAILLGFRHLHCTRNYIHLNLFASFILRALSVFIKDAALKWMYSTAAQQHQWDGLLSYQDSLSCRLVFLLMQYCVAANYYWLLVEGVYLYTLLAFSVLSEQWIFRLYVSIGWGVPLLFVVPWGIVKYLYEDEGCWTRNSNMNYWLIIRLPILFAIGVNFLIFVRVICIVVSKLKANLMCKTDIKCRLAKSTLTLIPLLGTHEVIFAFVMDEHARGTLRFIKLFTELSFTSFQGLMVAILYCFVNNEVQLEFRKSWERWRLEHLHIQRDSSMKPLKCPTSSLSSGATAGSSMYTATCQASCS
# Integrin act MD: integrin-mediated muscular dystrophy alleviation activation | 350,000 tested, 0.064% active | AID 624291 | alpha7betagal myoblasts, beta-gal FDG fluorescence, 48 h | Potency, µM (titrated, usually from 38.3 µM), usual class: activators; note: nearly all actives have a fitted effect of over 60% in size
#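 Alpha7betagal+/- myoblasts (passage 13) were plated 16-24 hr, then exposed to compounds (1:260 dilution of DMSO stock) for 48 hours at 37C. After MPER lysis, β-galactosidase reporter activity was read as FDG fluorescence (ex 480/em 540) after 30 minutes.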
# GLP-1R inv ag: acts as inverse agonist at human GLP-1 receptor | P43220 | HEK293 GLP-1R CRE-luciferase, luminescence, 24 h; GLP-1R form is constitutively active | Potency, µM (doses to about 38.3 µM), usual class: inhibitors | 410,000 tested, 1.6% active; note: nearly all actives have a fitted effect of over 55% in size
#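 Inverse agonists were sought by their lowering of basal cAMP reporter luciferase output in HEK293 cells stably carrying constitutively active human GLP-1R, after 24 h compound treatment.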
# BRCA1 expr up: increases BRCA1 expression; 380,000 tested, 1.1% active; AID 624202; MCF7-BRCA1-FFLuc reporter, luminescence, 48 h; response scale: scaled: vehicle 0%, 10 µM genistein 100%; Potency, µM (series often up to 46.1 µM), most hits filed as activators; note: nearly all actives have a fitted effect of over 80% in size
#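 48 h compound treatment of MCF7-BRCA1-FFLuc cells (phenol-red free MEM, 37 °C), then 15 min with luciferase substrate and luminescence imaging.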
# Hits are given with their value; - = inactive; ? = inconclusive; . = no result given; [ ] = dose if it differs, or a comment. Calls come from the whole dose curve; as a rule, active = well fitted curve in the direction sought with a large enough effect; inconclusive = small, poorly fitted or top-dose-only effect, or another doubt; inactive = no such curve, though single readings can be large; an effect the other way counts as inactive or inconclusive.
SMILES,HEK293 tox,GLP1R ag,Integrin act MD,GLP-1R inv ag,BRCA1 expr up
N#C/C(=N\Nc1ccc(Cl)cc1)C(N)=S,?,-,-,?,-
ON=Cc1ccnc2ccccc12,-,-,-,-,-
CC(C)NC(=NCc1ccc(Cl)cc1Cl)Nc1ccccc1,-,-,-,7.9µM,-
CC1CCN(C(=O)CN2CC(C)Sc3ccccc32)CC1 (configuration not stated),-,.,.,?,.
N/C(=N\OC(=O)/C=C/c1ccccc1Cl)c1cccnc1,-,-,-,-,4µM
CCCCCOc1ccc(CN2CCOCC2)cc1Cl,-,-,-,?,8.9µM
Cc1ccc(CNC(=O)CSCc2cccc(F)c2)cc1,-,-,?,-,?
CN(C)CCNC(=O)c1cc2c(s1)-c1ccc(Cl)cc1SC2,?,-,-,13µM,-
Cc1cccc(NC(=O)Cn2c(=O)n(Cc3ccccc3)c(=O)c3sc4ccccc4c32)c1,-,-,.,-,-
Nn1c(SCc2ccccc2F)nnc1-c1cccnc1,-,-,-,-,8.91µM
O=C(Nc1ccn(CCCNCc2ccccc2)c(=O)n1)OCc1ccccc1,-,-,-,-,-
COc1ccc(C(=O)c2c(C(F)(F)F)oc3c2C(=O)c2ccccc2C3=O)cc1,-,-,-,7.1µM,-
CC(C)Oc1ccc(C(=O)NCc2cccs2)cc1,-,-,-,?,12.6µM
CCOCCc1nn2c(=O)cc(COC(=O)c3ccco3)nc2s1,-,.,.,-,.
Cn1cnnc1SCCOc1ccc(Cl)cc1,-,-,-,-,-
COC(=O)C(CCSC)NC(=O)Cn1ncc2c([nH]c3ccccc32)c1=O (configuration not stated),-,.,.,-,.
C=CCC[C@@H](Cc1ccc(F)cc1)C(=O)OC[C@H](Cc1c[nH]c2ccccc12)NC(=O)[C@H](CC=C)CC(=O)N(CCO)Cc1ccccc1,?,-,-,10µM,-
C/C(=N\NC(=O)COc1cccc(C)c1)c1ccc2ccccc2c1O,-,-,-,1.1µM,-
CN(C)CCNc1nc2sc3c(c2c(=O)n1-c1ccccc1)CCCCC3,-,-,-,?,-
N#CCC(=O)N/N=C\c1cccc(OC/C=C/c2ccccc2)c1,-,-,-,3.2µM,-
CCOC(=O)Cn1cnc2c(sc3nc(C)cc(C)c32)c1=O,-,-,-,-,-
COc1ccc(-n2nc(C)c3c(C(F)(F)F)cc(-c4cccnc4)nc32)cc1,-,.,.,-,.
O=[N+]([O-])c1ccc(COc2ccc(CN3CCCCC3)cc2)cc1,-,-,-,?,7.9µM
CCC(=O)N1CCC(c2ccc(OC)cc2)=N1,-,-,-,-,11µM
Cc1ccc(C(c2nc3ccccc3[nH]2)n2c(-c3ccccc3)nc3ccccc32)cc1 (configuration not stated),-,-,.,-,4.5µM
SMILES,HEK293 tox,GLP1R ag,Integrin act MD,GLP-1R inv ag,BRCA1 expr up
CC(C)(C)c1ccc(C(=O)C[n+]2ccccc2Cl)cc1,.,.,.,.,7.9µM
O=C(Nc1ccc2oc(-c3ccccc3)nc2c1)c1cccnc1,-,-,-,-,2.8µM
CCc1nnc(NC(=O)C=C(C)C)s1,-,-,-,-,-
COC(=O)N/N=C/c1ccc(Oc2ccccc2)cc1,-,-,-,-,10µM
Cc1ccc(CCNC(=O)c2sc3ncccc3c2-n2c(C)ccc2C)cc1,-,.,.,11.2µM,.
CCN(C(=O)Cn1c(=O)oc2cc(S(=O)(=O)N3CCCCC3)ccc21)c1ccccc1,-,.,.,-,-
O=C(O)c1cnn(-c2nc(-c3ccc(Cl)cc3)cs2)c1C(F)(F)F,-,-,-,-,4.5µM
COc1ccccc1N=Nc1c(C)[nH]n(-c2ccccc2)c1=O,-,-,-,-,-
CCCCCOC(=O)c1ccc(NC(=O)c2cccc(NC(=O)c3ccccc3C(=O)O)c2)cc1,-,-,-,7.1µM,-
O=C(CCCCCNC(=O)N1CCn2c1nc1ccccc12)NCc1ccccc1Cl,-,-,-,7.1µM,-
O=C(N/N=C/c1ccccc1)C(=O)N/N=C/c1ccccc1,-,-,-,-,-
COc1cccc(CNC(=O)c2oc3c(c2C)-c2nn(Cc4cccc(Cl)c4)cc2CC3)c1,-,.,.,11µM,.
Cc1ccc(-n2c(C)nc3ccsc3c2=O)cc1,-,-,-,-,-
CCOC(=O)c1c(Nc2cc(C)cc(C)c2)nnc(-c2ccccc2)c1-c1ccccc1,-,-,.,7.9µM,-
CCOc1cccc(-c2nc3cc(C)ccc3o2)c1,-,-,-,-,-
COC(=O)C1=C(C)NC(=O)C1(NC(=O)c1cc(OC)c(OC)c(OC)c1)C(F)(F)F (configuration not stated),-,.,.,-,.
Cc1oc2ncn(CC(C)C)c(=O)c2c1C(=O)NCc1cccc(Cl)c1,-,.,.,-,-
COc1cc(OC)c(/C=C/c2ccncn2)c(OC)c1,.,.,.,.,-
CCc1ccccc1-n1nnnc1SCC(=O)Nc1ccc(N2CCN(C)CC2)cc1,-,-,-,1.8µM,-
COc1cccc(CNC(=O)Cn2c(=O)oc3cc(S(=O)(=O)N4CCCC4)ccc32)c1,-,-,.,-,-
CCc1nn(CC(=O)NCCCN(CC(C)C)CC(C)C)c(=O)c2cc3sc(C)cc3n12,-,.,.,-,.
CC1=C/C(=N\NC(=S)Nc2cccnc2)CC(C)(C)C1,1µM,-,-,4µM,-
Cc1cc(C(=O)NCc2cccs2)cs1,-,-,-,-,10µM
O=[N+]([O-])c1cccc(C=NNc2ccccc2)c1,-,-,-,?,-
COc1ccccc1CNC(=O)C1CCN(S(=O)(=O)c2c(C)noc2/C=C/c2cccs2)CC1,-,.,.,-,.
SMILES,HEK293 tox,GLP1R ag,Integrin act MD,GLP-1R inv ag,BRCA1 expr up
O=C(CCc1ccccc1)Nc1ccc2ccccc2n1,-,-,-,-,7.08µM
Cc1ccc(CNC(=O)CSc2ncc(S(=O)(=O)c3ccc(C)c(Cl)c3)c(=O)[nH]2)cc1,-,-,.,-,-
CN(CC(=O)Nc1ccc(F)cc1)C(=O)c1cn(-c2ccccc2)nc1-c1cccs1,-,-,-,?,-
Cc1cccc(-n2nnnc2SCC(=O)Nc2ccc(N3CCN(C)CC3)cc2)c1,-,-,-,?,-
CCOc1ccc2nc(SCc3ccccc3C#N)sc2c1,-,-,-,?,7.94µM
CC(C)(C)Cc1c(-c2ccccc2)nc2ccc(Cl)cn12,?,-,-,13µM,-
CCOc1ccc(-c2nn(CC(=O)NC3CCCCC3)c3c2cnc2ccc(C)cc23)cc1,-,.,.,-,.
Cc1cccc(-c2nnc(-c3cccc(NC(=O)Cc4cccs4)c3)o2)c1,-,-,-,?,13µM
